# Results reported in PubChem BioAssay.
# Unmarked numbers belong to inactive results. Calls of active or inactive are those of the source.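 The calls were made as follows, unless noted: active = mean inhibition above 46.68%, the untreated control wells mean plus 3 SD; inactive = the rest.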
# Target: Nuclear receptor coactivator 1 (Homo sapiens) (UniProt Q15788)
# Assay: SRC1 coactivator transcriptional activity inhibitors, confirmation, cell-based, luminescence, quadruplicate (AID 588820);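 also: 0% = DMSO wells and 100% = gossypol 36 µM treated wells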
# Conditions: HEK293 GAL4-SRC1 luciferase reporter, at 3.6 µM, hits give high values
# Sequence of Nuclear receptor coactivator 1 (Homo sapiens) (Q15788 whole entry, looked up): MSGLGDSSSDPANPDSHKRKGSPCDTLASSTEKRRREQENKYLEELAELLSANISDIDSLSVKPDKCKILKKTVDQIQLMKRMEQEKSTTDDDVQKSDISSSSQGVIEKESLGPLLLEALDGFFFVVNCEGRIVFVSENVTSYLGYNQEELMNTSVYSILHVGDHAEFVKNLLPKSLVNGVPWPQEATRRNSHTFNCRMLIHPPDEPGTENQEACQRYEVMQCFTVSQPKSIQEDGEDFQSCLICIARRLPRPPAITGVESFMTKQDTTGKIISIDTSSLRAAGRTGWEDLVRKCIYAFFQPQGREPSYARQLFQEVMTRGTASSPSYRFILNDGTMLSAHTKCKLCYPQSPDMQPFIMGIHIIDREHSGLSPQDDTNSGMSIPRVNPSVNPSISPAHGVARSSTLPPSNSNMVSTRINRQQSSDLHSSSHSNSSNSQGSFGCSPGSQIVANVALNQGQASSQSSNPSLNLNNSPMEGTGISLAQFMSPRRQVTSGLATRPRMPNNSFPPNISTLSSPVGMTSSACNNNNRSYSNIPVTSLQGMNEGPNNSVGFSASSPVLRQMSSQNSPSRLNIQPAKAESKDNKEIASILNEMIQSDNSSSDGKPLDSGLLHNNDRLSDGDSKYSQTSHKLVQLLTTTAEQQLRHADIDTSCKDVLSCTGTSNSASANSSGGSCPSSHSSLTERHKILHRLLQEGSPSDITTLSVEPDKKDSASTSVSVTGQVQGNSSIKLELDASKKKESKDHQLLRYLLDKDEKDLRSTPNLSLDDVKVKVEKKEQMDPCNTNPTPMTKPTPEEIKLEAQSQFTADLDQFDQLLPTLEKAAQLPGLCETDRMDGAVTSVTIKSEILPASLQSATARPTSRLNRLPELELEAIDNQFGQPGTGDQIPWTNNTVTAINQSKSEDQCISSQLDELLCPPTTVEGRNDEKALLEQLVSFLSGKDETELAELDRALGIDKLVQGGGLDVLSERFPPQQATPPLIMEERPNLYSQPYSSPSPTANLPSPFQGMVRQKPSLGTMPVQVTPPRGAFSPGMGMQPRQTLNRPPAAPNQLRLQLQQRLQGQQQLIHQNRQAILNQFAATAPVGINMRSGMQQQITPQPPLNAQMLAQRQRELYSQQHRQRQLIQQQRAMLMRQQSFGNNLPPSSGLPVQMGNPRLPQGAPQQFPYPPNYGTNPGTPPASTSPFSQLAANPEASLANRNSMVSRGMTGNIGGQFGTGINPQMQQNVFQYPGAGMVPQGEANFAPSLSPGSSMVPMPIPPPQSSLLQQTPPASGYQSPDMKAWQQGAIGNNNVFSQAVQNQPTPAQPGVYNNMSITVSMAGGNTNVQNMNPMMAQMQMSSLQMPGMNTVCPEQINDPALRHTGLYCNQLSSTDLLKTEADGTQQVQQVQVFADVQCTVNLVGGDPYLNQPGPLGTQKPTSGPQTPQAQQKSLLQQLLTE
row,SMILES,inhibition
1,Cc1ccc(C(C)C)c(OCc2ccc(C(=O)N/N=C/c3cccc(O)c3O)cc2)c1,40.4%
2,Nc1ccc(C(=O)N/N=C\c2cc(N=Nc3cccc4ccccc34)ccc2O)cc1,14.5%
3,COc1ccc(S(=O)(=O)/N=C2\C=C(Nc3ccc(O)cc3)C(=O)c3ccccc32)cc1,85% (active)
4,Oc1ccccc1N=Nc1nc(-c2ccccc2)c(-c2ccccc2)[nH]1,76.5% (active)
5,Nc1ccc2c(c1)C(=O)C(=O)c1ccccc1-2,87% (active)
6,CCN1/C(=C/C=C/c2oc3ccc(-c4ccccc4)cc3[n+]2CC)Oc2ccc(-c3ccccc3)cc21,71.9% (active)
7,COc1ccc(-c2csc(NC(=O)c3ccccc3NS(=O)(=O)c3ccc(F)c(F)c3)n2)cc1,55% (active)
8,COc1ccc(/C=N/NC(=S)Nc2ccccc2[N+](=O)[O-])cc1O,-91.8%
9,Cc1cc(C)nc(SCc2ccc(C(=O)N/N=C/c3cccc(O)c3O)cc2)n1,27.1%
10,COC(=O)c1cc(C)nc2c1C(=O)C(=O)C=C2N1CCOCC1,-43.5%
11,Cc1ccc(C(C)C)c(OCc2ccc(C(=O)N/N=C/c3ccc(O)cc3O)cc2)c1,67% (active)
12,O=C1C(Nc2ccccc2)=C/C(=N/S(=O)(=O)c2cccs2)c2ccccc21,44.6%
13,CCN(CC)S(=O)(=O)c1ccc(N/N=C/c2ccc(O)cc2O)nc1,63.5% (active)
14,COc1cccc(N2CCN(c3ncnc4c3[nH]c3ccc(F)cc34)CC2C)c1 (configuration not stated),86.7% (active)
15,O=c1c2ccccc2nc(N/N=C/c2c(O)ccc3ccccc23)n1O,20.9%
16,Cn1nc(-c2ccccn2)nc2c(=O)n(C)c(=O)nc1-2,3.11%

# System: not listed separately
# Assay: VP16 transactivation inhibitors, counter-screen for SRC1 inhibitor project, cell-based, luminescence, high throughput (AID 588824; in the data active = inhibition above about 25%)
# Conditions: cell-based VP16 transactivation luciferase luminescence; at 3.6 µM; hits give high values
row,SMILES,inhibition
1,Cc1ccc(C(C)C)c(OCc2ccc(C(=O)N/N=C/c3cccc(O)c3O)cc2)c1,27.9% (active)
2,Nc1ccc(C(=O)N/N=C\c2cc(N=Nc3cccc4ccccc34)ccc2O)cc1,31.8% (active)
3,COc1ccc(S(=O)(=O)/N=C2\C=C(Nc3ccc(O)cc3)C(=O)c3ccccc32)cc1,90.8% (active)
4,Oc1ccccc1N=Nc1nc(-c2ccccc2)c(-c2ccccc2)[nH]1,71% (active)
5,Nc1ccc2c(c1)C(=O)C(=O)c1ccccc1-2,93% (active)
6,CCN1/C(=C/C=C/c2oc3ccc(-c4ccccc4)cc3[n+]2CC)Oc2ccc(-c3ccccc3)cc21,94.2% (active)
7,COc1ccc(-c2csc(NC(=O)c3ccccc3NS(=O)(=O)c3ccc(F)c(F)c3)n2)cc1,81.9% (active)
8,COc1ccc(/C=N/NC(=S)Nc2ccccc2[N+](=O)[O-])cc1O,-70%
9,Cc1cc(C)nc(SCc2ccc(C(=O)N/N=C/c3cccc(O)c3O)cc2)n1,23.9%
10,COC(=O)c1cc(C)nc2c1C(=O)C(=O)C=C2N1CCOCC1,52.3% (active)
11,Cc1ccc(C(C)C)c(OCc2ccc(C(=O)N/N=C/c3ccc(O)cc3O)cc2)c1,77% (active)
12,O=C1C(Nc2ccccc2)=C/C(=N/S(=O)(=O)c2cccs2)c2ccccc21,75.7% (active)
13,CCN(CC)S(=O)(=O)c1ccc(N/N=C/c2ccc(O)cc2O)nc1,58.3% (active)
14,COc1cccc(N2CCN(c3ncnc4c3[nH]c3ccc(F)cc34)CC2C)c1 (configuration not stated),91.8% (active)
15,O=c1c2ccccc2nc(N/N=C/c2c(O)ccc3ccccc23)n1O,76.4% (active)
16,Cn1nc(-c2ccccn2)nc2c(=O)n(C)c(=O)nc1-2,53.1% (active)
